# From PMC6212790, “How bacterial xenogeneic silencer rok distinguishes foreign from self DNA in its resident genome”
# In all, about 33,000 sequences were measured (“e-score”: median about -0.037, highest 2% from about 0.34 on). For the sample, the highest values were picked, then their nearest neighbours and some sequences at random.
# Target: T1, GST-Rok (full length) (Bacillus subtilis subsp. subtilis str. …, UniProt O34857 1-191)
# T1 sequence: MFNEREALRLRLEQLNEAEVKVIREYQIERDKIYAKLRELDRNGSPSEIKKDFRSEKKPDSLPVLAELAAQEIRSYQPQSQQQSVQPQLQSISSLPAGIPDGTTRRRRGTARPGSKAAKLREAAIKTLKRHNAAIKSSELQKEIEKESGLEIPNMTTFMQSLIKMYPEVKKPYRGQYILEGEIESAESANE
# Assay: protein binding microarray; Rok is a gene silencer of Bacillus subtilis; high values mean tight binding
# Conditions: protein: recombinant; tags: GST (pTH5325, pDEST15-Magic modified); dsDNA, one strand shown
# Method in brief: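 Each has a 25-mer constant primer and a 35-mer variable part from a de Bruijn sequence of order 10, covering every non-palindromic 8-mer at least 32 times (palindromic 16). Preference for each 8-mer is given as a rank-based, unitless enrichment score (E-score). Its range runs from 0.5 (most favored) to −0.5 (most disfavored).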
row,Sequence,binding signal
1,ATTTATAG,0.398 E-score
2,ACACAAGC,-0.0939 E-score
3,ATAGGTAC,0.219 E-score
4,TCGATTAA,0.142 E-score
5,GGTACTAC,0.212 E-score
6,GATATTTA,0.351 E-score
7,TCAGGACA,-0.136 E-score
8,CAACTATC,0.192 E-score
9,AATGGTAT,0.309 E-score
10,AAAGCATT,-0.0355 E-score
11,TCTTTCCA,-0.0837 E-score
12,CCTAAACC,-0.152 E-score
13,AAAAATAT,0.319 E-score
14,AAGTATAA,0.142 E-score
15,AATCGGAA,0.0335 E-score
16,CGTTTGAA,-0.00324 E-score
17,TAAATATA,0.394 E-score
18,GTTATGAA,0.155 E-score
19,AGGTTGAC,-0.156 E-score
20,CTCTATTC,0.00987 E-score
21,GAGCTGCA,-0.0813 E-score
22,AAATTCTA,0.402 E-score
23,AAACCTAA,0.124 E-score
24,AGATCTAG,0.167 E-score
25,CATACATC,0.158 E-score

row,Sequence,binding signal
1,ACGTATAA,0.244 E-score
2,ATAGAAAA,0.324 E-score
3,ATAGTTGG,0.0271 E-score
4,GTGATTCA,-0.0295 E-score
5,TCGGTGAA,-0.0505 E-score
6,AGGAATGC,-0.0829 E-score
7,AAAGAAAG,0.132 E-score
8,AGGTAGAC,0.191 E-score
9,AACGTTAT,0.216 E-score
10,ACCTAGGG,-0.142 E-score
11,CGATCTAC,0.371 E-score
12,CACCTAAA,0.131 E-score
13,CAACTTTC,0.15 E-score
14,AAAATATT,0.358 E-score
15,AAAGCCGG,-0.147 E-score
16,GGTAGGTA,0.304 E-score
17,AATAGTAT,0.292 E-score
18,ACATTGGT,0.186 E-score
19,AAGTTTTG,0.00498 E-score
20,AGTAGTGA,0.0919 E-score
21,GAAATCTA,0.345 E-score
22,ATAACCAA,0.276 E-score
23,TAGTTTCA,0.392 E-score
24,ACTACTCA,0.281 E-score
25,AAATATTT,0.337 E-score

row,Sequence,binding signal
1,CGAACGTA,0.0863 E-score
2,AAGCGTCG,-0.184 E-score
3,CCTATCAC,0.0828 E-score
4,CACTAGTA,0.205 E-score
5,CAAATGTA,0.289 E-score
6,ATAGGAAG,0.0173 E-score
7,ACTACTAG,0.346 E-score
8,AATGACCG,-0.0639 E-score
9,AATAATAG,0.388 E-score
10,TCGAAGCA,-0.0477 E-score
11,GGAAATAC,0.101 E-score
12,CGCCGACG,-0.0281 E-score
13,ACGCAAAC,0.106 E-score
14,ATGTCCGG,-0.00967 E-score
15,TAAGAGCA,-0.127 E-score
16,CTAAAGAG,0.00604 E-score
17,CATTAATC,0.219 E-score
18,AAAGAATA,0.138 E-score
19,ACTAGTTC,0.329 E-score
20,GGTATAAA,0.383 E-score
21,ATGATAGG,0.0932 E-score
22,AGTGATAC,0.231 E-score
23,CTCTAAAC,0.0676 E-score
24,TATTACGA,0.296 E-score
25,AGGATTAG,0.158 E-score

row,Sequence,binding signal
1,GGAAACTA,0.362 E-score
2,AGTAATAG,0.365 E-score
3,ATAAATAA,0.329 E-score
4,CTGTATAA,0.265 E-score
5,ACAACGAC,0.0795 E-score
6,AAACTACC,0.475 E-score
7,TAATTAAA,0.259 E-score
8,CAGGACGG,-0.164 E-score
9,CACATCTC,0.0106 E-score
10,AGTACTAC,0.389 E-score
11,AACTAGGG,-0.00258 E-score
12,CACTTATC,0.23 E-score
13,ACTGATAT,0.242 E-score
14,GATAGTCA,0.0302 E-score
15,CCAAAATA,0.164 E-score
16,TCTATAAA,0.186 E-score
17,GCAATCTA,0.361 E-score
18,AATTTACT,0.384 E-score
19,AGTCTGCG,0.0274 E-score
20,TACACATA,0.315 E-score
21,GTTATATA,0.296 E-score
22,ATTGAAGA,0.204 E-score
23,CAAAATAA,0.0897 E-score
24,ACAACTCA,0.097 E-score
25,CTGTTATA,0.308 E-score

row,Sequence,binding signal
1,CAACGACG,-0.1 E-score
2,GGTGTCGA,-0.128 E-score
3,ATACTTTA,0.239 E-score
4,CAACTACG,0.12 E-score
5,GACTAATA,0.225 E-score
6,GATAATAC,0.187 E-score
7,ACCATCTA,0.351 E-score
8,ACATAGAT,0.346 E-score
9,CCAACTGC,-0.00979 E-score
10,TAATAGCA,0.257 E-score
11,CTTAGCAC,-0.0712 E-score
12,CACAAAGC,0.0266 E-score
13,ACCGGTAA,0.255 E-score
14,AAATAATA,0.312 E-score
15,AGGATCAC,-0.0581 E-score
16,CCTGTAAG,-0.159 E-score
17,CAATGGAG,-0.17 E-score
18,ATGTAAAC,0.0692 E-score
19,AAGGTAGA,0.288 E-score
20,ATTCTACG,0.18 E-score
21,GTAACTAC,0.394 E-score
22,AATGTATA,0.388 E-score
23,CTATTATA,0.366 E-score
24,CGTATCGA,0.0045 E-score
25,ACCGAGCG,-0.175 E-score

row,Sequence,binding signal
1,AACCTACG,9.3e-05 E-score
2,GCTACCAC,0.188 E-score
3,CAATAGTA,0.341 E-score
4,CAGTAGGC,-0.157 E-score
5,AAAGTACA,0.364 E-score
6,ACTTGTCT,-0.00713 E-score
7,ATAAACTA,0.361 E-score
8,ACACTAGA,0.197 E-score
9,AATACAGA,0.0991 E-score
10,AGCTGGGG,-0.188 E-score
11,AGTATTTG,0.31 E-score
12,ATGAATCC,0.0418 E-score
13,TTAGCTAA,0.129 E-score
14,ATCGAAAC,0.0448 E-score
15,TTCCCCAA,-0.0604 E-score
16,CGTGGCTC,-0.0956 E-score
17,AAACTAGG,0.252 E-score
18,AGTAAATA,0.387 E-score
19,GATACAGA,-0.0115 E-score
20,CCAGCATA,-0.0442 E-score
21,CGTTACAA,0.151 E-score
22,CTACTGTA,0.343 E-score
23,GCTGGAGA,-0.105 E-score
24,GGGAAATA,0.127 E-score
25,AACTAGAT,0.369 E-score

row,Sequence,binding signal
1,ATGCAGGA,0.0987 E-score
2,CAGCGTGA,-0.12 E-score
3,CTTATGTA,0.111 E-score
4,AAAAAATA,0.314 E-score
5,ATGTACCA,0.342 E-score
6,AACCACGT,-0.0233 E-score
7,ATGGCTTG,-0.172 E-score
8,AATGGGTA,0.289 E-score
9,AAAACTCC,0.0005 E-score
10,AGCAAAAG,-0.151 E-score
11,ATATAGAA,0.354 E-score
12,GTGGTAGA,0.435 E-score
13,AATCTATC,0.377 E-score
14,ACTGCCAC,-0.0928 E-score
15,TGGTAAAA,0.354 E-score
16,GACCATAA,-0.0227 E-score
17,GAATGGTA,0.317 E-score
18,TGCCAGCA,0.156 E-score
19,AGATATTA,0.404 E-score
20,CAACTAGC,0.203 E-score
21,GAAACTAA,0.244 E-score
22,AGGTCTGG,-0.0443 E-score
23,GCTATTAC,0.269 E-score
24,ACATCTAC,0.272 E-score
25,GTCAAAAC,0.00409 E-score

row,Sequence,binding signal
1,ATTTGGCC,-0.00123 E-score
2,GTAGAAAA,0.387 E-score
3,GTAACTCA,0.22 E-score
4,AATTAAAC,0.0743 E-score
5,CCCGTACG,-0.101 E-score
6,AGCTTAGG,0.072 E-score
7,AATTTATG,0.283 E-score
8,GTTAGGTA,0.191 E-score
9,TACTCTGA,-0.0307 E-score
10,AAACAGCT,0.0473 E-score
11,ATACAAAC,0.354 E-score
12,AGTTTGTA,0.391 E-score
13,CAGAGCTC,-0.162 E-score
14,ATGTTGTA,0.223 E-score
15,AATATACG,0.268 E-score
16,CTTATATC,0.141 E-score
17,ATTCTACC,0.442 E-score
18,GCCTGTAC,-0.0711 E-score
19,AAGTAGTA,0.332 E-score
20,CGCATTCC,-0.192 E-score
21,CACAGTGA,0.137 E-score
22,ATGTACCC,0.0665 E-score
23,CGAAACTC,-0.0462 E-score
24,GCCCACTA,0.00538 E-score
25,AAATCCAT,0.193 E-score

row,Sequence,binding signal
1,CGCGTCCA,-0.16 E-score
2,TATTGAAA,0.0126 E-score
3,AATGTAGC,0.221 E-score
4,AAAACCTA,0.255 E-score
5,ATACGATC,0.0843 E-score
6,GTAGATAC,0.359 E-score
7,CATATCGA,0.0224 E-score
8,AAGAGCGA,-0.102 E-score
9,CGTAAATA,0.343 E-score
10,AACTATCG,0.316 E-score
11,GTATATCA,0.208 E-score
12,GTACTTAA,0.275 E-score
13,CCGGTAGA,0.229 E-score
14,GACTAGGA,-0.00844 E-score
15,AAATATCT,0.355 E-score
16,CTGATAAG,0.0753 E-score
17,ACATGTTG,-0.0393 E-score
18,CATGCTGA,-0.132 E-score
19,AGTTATTC,0.069 E-score
